Compounds with a hit are over-represented: about 3.5% of the library has one in this group of screens.
NS1 function inh = qHTS Assay for Inhibitors of Influenza NS1 Protein Function; Potency, µM (doses to about 46.1 µM), without a hit: at the highest dose activity, positive = more growth; 270,000 compounds, 0.4% hits; calls by dose curve; further: actives are rising curves; nearly all actives have a fitted effect of over 50% in size
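S. cerevisiae expressing influenza A NS1, grown in glucose, washed, then diluted 1:100 into pH 6.0 -URA galactose medium with 23 nl compound. Growth recovery read as OD600; NS1-free strain serves as control.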
TbPYK inhibitor = qHTS of Trypanosoma Brucei Inhibitors; TbPYK enzyme, Kinase-Glo Plus ATP luminescence, 45 min; Potency, µM (doses to about 76.8 µM), for the others: top-dose activity, negative = inhibition, usual class: inhibitors; 410,000 compounds, 0.12% hits; pyruvate kinase (Trypanosoma brucei), Q57TT1; further: on the % scale 0 is the no-effect control and ±100 the full control effect; nearly all actives have a fitted effect of over 50% in size
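Enzyme and substrate buffer are dispensed first and compound is pin-transferred. ADP at 130 uM final then starts the reaction, which runs 45 min at room temperature. Detection reagent is added for 10 min before luminescence is imaged.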
Giardia FBPA inh = qHTS Assay for Inhibitors of Fructose-1,6-bisphosphate Aldolase from Giardia Lamblia | purified Giardia FBPA | Potency, µM (doses to about 59.6 µM), for the others: at the highest dose activity, negative = inhibition, actives largely listed as inhibitors | 290,000 compounds, 0.71% hits | AID 2451, 2010; further: on the % scale 0 is the no-effect control and ±100 the full control effect; nearly all actives have a fitted effect of over 55% in size
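Giardia FBPA (40 nM reagent) was preincubated 10 min at RT with compound (up to 57.5 uM final), then substrate plus GAPDH/TPI/NAD/arsenate coupling system with diaphorase/resazurin was added; resorufin fluorescence (525/598 nm) was read after 20 min.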
RE007 growth inh = qHTS Assay for Inhibitors of the HIV-1 protein Vpr | Potency, µM (titrated, usually from 92.2 µM), inactives show at the top dose activity change, negative = less growth, hits mostly inhibitors | AID 651644, 2012 | 360,000 compounds, 0.21% hits | S. pombe RE007 Vpr strain, BacTiter-Glo ATP luminescence, 24 h; active means well fitted falling curve with a large enough effect; inconclusive means small, poorly fitted or top-dose-only effect; inactive means no such curve, though single readings can be large or run the other way; further: on the % scale 0 is the no-effect control and ±100 the full control effect; nearly all actives have a fitted effect of over 50% in size
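Fission yeast strain RE007, carrying one chromosomally integrated HIV-1 vpr copy, was seeded at OD 0.01 in PMG+AL medium with 23 nL pinned compound. After 24 h at 30 °C and 99% humidity, viability was read by BacTiter-Glo luminescence.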
LmPK inh = qHTS Assay for Inhibitors of Leishmania Mexicana Pyruvate Kinase (LmPK). Q27686. purified LmPK, Kinase-Glo ATP luminescence, 1 h. Potency, µM (series often up to 57.5 µM), for inactives: at the top dose activity change, negative = inhibition, most hits filed as inhibitors. 290,000 compounds, 0.37% hits. AID 1721, 2009; further: on the % scale 0 is the no-effect control and ±100 the full control effect
Target sequence (Q27686 whole entry, looked up): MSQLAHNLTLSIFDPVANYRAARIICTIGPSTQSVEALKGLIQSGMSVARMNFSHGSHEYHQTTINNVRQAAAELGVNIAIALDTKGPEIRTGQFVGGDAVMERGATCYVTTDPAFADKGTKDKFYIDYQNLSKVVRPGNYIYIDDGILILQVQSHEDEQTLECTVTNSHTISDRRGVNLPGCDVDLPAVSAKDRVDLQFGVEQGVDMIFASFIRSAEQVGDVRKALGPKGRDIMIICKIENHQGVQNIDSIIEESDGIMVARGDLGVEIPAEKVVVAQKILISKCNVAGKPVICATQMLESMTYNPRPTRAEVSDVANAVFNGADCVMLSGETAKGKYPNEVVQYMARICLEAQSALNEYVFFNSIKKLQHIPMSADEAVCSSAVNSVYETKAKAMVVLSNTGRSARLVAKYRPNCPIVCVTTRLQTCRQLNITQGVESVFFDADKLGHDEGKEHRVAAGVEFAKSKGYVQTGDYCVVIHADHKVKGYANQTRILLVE
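Kinase-Glo luminescence read after 1 h RT reaction of 0.1 nM LmPK with 0.5 mM PEP and 0.1 mM ADP. Activity scaled between uninhibited and enzyme-free controls.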
Sm TGR inh = qHTS Assay for the Inhibitors of Schistosoma Mansoni Peroxiredoxins | purified TGR, DTNB reduction, TNB absorbance 405 nm | AID 485364, 2010 | Potency, µM (highest dose often 114 µM), for inactives: at the top dose activity change, negative = inhibition, hits mostly inhibitors | 360,000 compounds, 3% hits; further: on the % scale 0 is the no-effect control and ±100 the full control effect; nearly all actives have a fitted effect of over 60% in size
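First, TGR (20 nM dispensed) and NADPH were mixed with compound. Second, a 15 min room-temperature incubation followed. Third, further NADPH and then DTNB were added to start the reaction. Finally, TNB absorbance was monitored kinetically.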
* marks the source's active call; other numbers are inactive results; ? = inconclusive; . = no result given; ! = a repeat was not active; [ ] = another dose, or the depositor's remark. Unless noted, the call rests on the fitted dose curve; in most records, active means well fitted curve in the direction sought with a large enough effect; inconclusive means small, poorly fitted or top-dose-only effect, or another doubt; inactive means no such curve, though single readings can be large; an effect the other way counts as inactive or inconclusive. Potency means the concentration at half of the fitted maximal effect.

SMILES | NS1 function inh | TbPYK inhibitor | Giardia FBPA inh | RE007 growth inh | LmPK inh | Sm TGR inh
CC(=O)COC(=O)C1CCN(S(=O)(=O)c2cc([N+](=O)[O-])ccc2Cl)CC1 | 2% | 5% | ? | -3% | -1% | 7.9µM*
O=C(O)CCC(=O)c1ccc2c(c1)OCCO2 | ? | 4% | 0% | -7% | -3% | -16%
Cc1nnc(CN(C)C(=O)CC2C(=O)NCCN2Cc2ccccc2C)o1 (stereo not given) | -20% | -1% | 3% | 3% | -2% | 28µM*
Cc1ccc(C2=Nc3ccccc3N=C(c3ccc(F)cc3)C2)c(O)c1 | . | 2% | . | . | . | -2%
O=C(NCc1ccco1)c1nn2c(C(F)(F)F)cc(-c3cccs3)nc2c1Br | -4% | -10% | -11% | 30% | 12% | 32µM*
Cc1ccc(N2C(=O)NC(=O)/C(=C\c3cc(C)n(-c4cc(C(=O)O)cc(C(=O)O)c4)c3C)C2=O)cc1 | 6% | -3% | -9% | 26% | -2% | 7.9µM*
Cc1ccc(-n2nc(C)c3c2OC(N)=C(C#N)C3c2ccco2)cc1 (stereo not given) | ? | -22% | -17% | -17% | -1% | 40µM*
CC(=O)n1cc([C@H]2C=C(C(=O)N3CCN(Cc4ccccc4)CC3)O[C@@H](OCCCCO)C2)c2ccccc21 | -6% | -3% | -12% | -26% | -4% | 35µM*
COc1cccc(CNC(=O)CCS(=O)(=O)c2cccc3nonc23)c1 | -12% | -2% | 0% | ? | -4% | 45µM*
Cc1ccc(CN2CCN(C(=O)C3CCCO3)CC2)cc1 (stereo not given) | -15% | 2% | 0% | 5% | -4% | -14%
C=CC(=O)NN(C)c1ncc(C(F)(F)F)cc1Cl | 4% | -3% | 3% | 20% | -1% | .
O=C1ON=C(c2ccccc2)/C1=C\c1ccco1 | 1% | -19% | ? | 14% | 1% | 25µM*
Cc1ccc(CN(C(=O)COc2ccccc2[N+](=O)[O-])c2ccccn2)cc1 | . | -4% | . | . | . | 9%
CCOC(=O)Cn1nc(-c2ccccc2)nc1-c1ccccc1 | -9% | -3% | -5% | -29% | -1% | 0%
Cc1ccc(/C=C2\CC(C)CC3=C2NC(=S)NC3c2ccc(C)cc2)cc1 (stereo not given) | 1% | -26% | 1% | 1% | 5% | 16µM*
COc1cccc(-n2c(=O)c3sc4ccccc4c3n(CC(=O)Nc3ccccc3OC)c2=O)c1 | . | 3% | . | . | . | 3%
CCOC(=O)c1ccc(N2C(=O)CC(N3CCC(Nc4ccc(F)cc4)CC3)C2=O)cc1 (stereo not given) | -69% | -7% | -1% | 7.9µM* | 3% | 56µM*
OCCCc1nc2n(n1)C(c1ccccc1)C=C(c1ccccc1)N2 (stereo not given) | 9% | 2% | -13% | 10% | 1% | 25µM*
CCOc1cc(C2C(C(=O)OC)=C(C)NC3=C2C(=O)c2ccccc23)cc(Br)c1OCC (stereo not given) | . | -2% | . | . | . | 2%
C=CCc1cccc(C=Nc2ccc(Br)cc2)c1O | . | 3% | 20% | 0% | -4% | 0%
Cc1cccc(C(=O)N2CCc3cc(CNC(=O)c4cc5ccccc5[nH]4)ccc32)c1 | . | -1% | . | . | . | 4%
c1ccc(-n2c(SCc3nc(-c4cccs4)no3)nnc2-c2ccco2)cc1 | -58% | 5% | -30% | 7% | -10% | 45µM*
CN(C)c1ncc2nc(-c3ccc(Cl)cc3)c(=O)n(C[C@H]3CCCO3)c2n1 | . | . | 3% | . | . | .
Cc1ccsc1/C=N\NC(=O)CC(=O)NCc1ccccc1 | . | -6% | 20µM* | 1% | 0% | 11%
CC[C@]1(c2cccc(C)c2)C(=O)N(C(=O)OC)N1C(=O)OC | 9% | -1% | -7% | -11% | 1% | 1.8µM*
SMILES | NS1 function inh | TbPYK inhibitor | Giardia FBPA inh | RE007 growth inh | LmPK inh | Sm TGR inh
Clc1ccc(-c2cn3c(n2)-c2ccccc2C3)cc1Cl | -16% | -2% | -21% | 2% | 25µM* | -1%
Cc1ccc(NC(=O)C2CCCN(S(=O)(=O)c3cccs3)C2)c(C)c1 (stereo not given) | . | -3% | . | . | . | -5%
Cc1ccc(C(C)(C)C)c(OCCCn2ccnc2)c1 | -30% | 4% | ? | 3% | -2% | -16%
CCCN(CC(=O)Nc1ccccc1C)C(=O)c1ccc(-c2ccc([N+](=O)[O-])cc2)o1 | . | -29% | . | 6% | . | 6.3µM*
Cc1nn(Cc2ccccc2)c(C)c1N | 3% | 4% | ? | 10% | -7% | 0%
COc1ccc(Cl)cc1N(C)C(=O)Cn1cnc2sc(C)c(S(=O)(=O)N3CCN(c4ncccn4)CC3)c2c1=O | . | 0% | . | . | . | -3%
CCc1ccc(-n2c3nc(=O)[nH]c(=O)c-3cc3c(C)nn(-c4ccccc4)c32)cc1 | . | 0% | . | . | . | -3%
CCN1CCN(Cc2c(O)ccc3c2O/C(=C\c2ccccc2)C3=O)CC1 | 17% | 3% | -16% | -25% | -19% | 45µM*
Cc1ccccc1CNC(=O)C(=O)NCC(c1cccs1)S(=O)(=O)c1ccc(Cl)cc1 (stereo not given) | . | 6% | . | . | . | ?
Oc1ccc2ccccc2c1C1Nc2cccc3cccc(c23)N1 | -7% | -1% | -29% | 23% | 4% | -35%
COc1ccc(CCNC(=O)c2ccc3c(c2)CCN3S(=O)(=O)c2ccc(C)cc2)cc1 | . | 3% | . | . | . | -1%
CCc1nn(CC(=O)N2CCN(c3cccc(OC)c3)CC2)c(=O)c2cc3occc3n12 | . | 1% | . | . | . | 2%
CC(=O)c1ccc(NC(=O)Nc2sc(NS(=O)(=O)c3ccccc3)nc2C)cc1 | 1% | -4% | ? | -14% | 4% | 35µM*
COC(=O)c1nn2c(C(F)(F)F)cc(-c3ccc(Br)o3)nc2c1Br | -3% | ? | -1% | -11% | 5% | 45µM*
CS(=O)(=O)n1nc(OC(=O)c2cccs2)cc1N | 8% | -13% | 6% | -1% | 0% | 40µM*
CCOC(=O)NC(N(O)c1cccc(Cl)c1)C(Cl)(Cl)Cl (stereo not given) | -1% | -6% | -14% | 2% | 15% | 28µM*
COc1cccc2c1cc1c(=O)n(CC(=O)NCc3ccco3)nc(C)n12 | . | 1% | . | . | . | -2%
CC(=O)c1ccc(NC(=O)c2cc(-c3ccc(Cl)c(Cl)c3)on2)cc1 | . | 2% | . | . | . | 9%
Cc1ccc(Sc2ccc(N3CCC(C(=O)Nc4ccc(Cl)cc4)CC3)nn2)cc1 | . | 3% | . | . | . | 9%
CCC(=O)NC(c1ccco1)c1cc(Cl)c2ccccc2c1O (stereo not given) | . | 5% | . | . | . | ?
Cc1c(Nc2cc(N3CCOCC3)c3nonc3c2[N+](=O)[O-])c(=O)n(-c2ccccc2)n1C | . | . | 0% | . | 0% | 18µM*

High-throughput results: PubChem, National Center for Advancing Translational Sciences (NCATS)
